Laboratory results from PubChem BioAssay AID1619 (SRMLSC, 2009).
Out of some 220,000 compounds screened, about 830 (0.38%) were called active.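 How the source made its calls: active means compound inhibiting the enzyme by more than half at any dose during confirmatory dose-response retesting; inconclusive means strong single-dose inhibitors picked by rank but not retested; inactive means the rest.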 These entries were drawn from the full list. Results with a measured potency or affinity are listed apart.

Target: Leucine aminopeptidase (Plasmodium falciparum (isolate 3D7)) (UniProt Q8IL11)
Assay: P. falciparum M17LAP inhibitors, primary screen, biochemical, fluorogenic H-Leu-NHMec substrate, 1536-well (AID 1619);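 further: plate controls were full reaction with DMSO carrier for no effect and no enzyme background for full effect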
Settings: recombinant M17LAP, H-Leu-NHMec fluorogenic kinetic assay; at 30 µM; hits give high values

Leucine aminopeptidase (Plasmodium falciparum (isolate 3D7)), sequence (Q8IL11 whole entry, looked up): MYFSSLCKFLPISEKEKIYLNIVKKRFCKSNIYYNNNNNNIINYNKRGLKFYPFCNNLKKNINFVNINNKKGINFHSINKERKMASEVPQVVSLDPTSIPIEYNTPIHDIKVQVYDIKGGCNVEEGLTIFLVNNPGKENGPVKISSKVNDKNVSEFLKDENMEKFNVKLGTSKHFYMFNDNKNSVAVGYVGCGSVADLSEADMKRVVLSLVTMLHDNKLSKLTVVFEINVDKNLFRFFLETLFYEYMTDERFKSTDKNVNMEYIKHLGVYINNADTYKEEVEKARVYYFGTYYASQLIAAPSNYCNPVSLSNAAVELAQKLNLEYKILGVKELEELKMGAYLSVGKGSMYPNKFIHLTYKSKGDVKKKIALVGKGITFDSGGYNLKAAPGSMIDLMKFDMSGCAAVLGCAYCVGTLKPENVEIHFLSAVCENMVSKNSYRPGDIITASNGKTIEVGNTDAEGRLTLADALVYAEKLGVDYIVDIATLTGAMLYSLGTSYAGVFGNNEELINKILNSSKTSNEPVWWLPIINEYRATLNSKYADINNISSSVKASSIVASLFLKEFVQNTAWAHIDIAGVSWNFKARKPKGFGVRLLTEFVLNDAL

inhibition, inactive:
COC(=O)C(NC(=O)C(C)Oc1ccccc1)C(C)C (stereo not drawn) 1.41%, COc1ccc(C2=NN(c3nc(C(=O)O)cs3)C(O)(C(F)(F)F)C2)c(OC)c1 (stereo not drawn) 26.5%, CN(C)S(=O)(=O)c1ccc(Cl)c(NC(=O)COC(=O)c2cc(-c3ccccc3)nc3ccccc23)c1 15.3%, C[C@H](NC(=O)OCc1ccccc1)C(=O)NNC(=O)[C@H](Cc1ccccc1)NC(=O)OC(C)(C)C 12.1%, COc1cc(C2/C(=C(\O)c3cc(C)ccc3C)C(=O)C(=O)N2CCN(C)C)ccc1O (stereo not drawn) -5.88%, Cc1ccc2nc(-c3ccc(NC(=O)CN4CCN(C(=O)c5ccco5)CC4)cc3)sc2c1 4.66%, O=C(CN1C(=O)c2ccccc2C1=O)NCC1CCCO1 (stereo not drawn) 10.2%, O=C(CN1CCN(Cc2ccccc2)CC1)NCC1COc2ccccc2O1 (stereo not drawn) 17%, CC1CCCCC1NC(=O)COC(=O)c1ccc(N(C)C)cc1 (stereo not drawn) -9.99%, CCOC(=O)C1C(=O)NC(N2CCN(CC)CC2)=NC1c1ccccc1 (stereo not drawn) 2.42%, COc1ccc(Cc2c(O)nc(SC)n(C(C)=O)c2=O)cc1 -1.99%, COc1ccc(-n2c(SCC(=O)N3CCOCC3)nc(O)c(Cc3ccccc3)c2=O)cc1 20.3%, COc1ccccc1NC(=O)CSc1nc(O)c(Cc2ccccc2)c(=O)[nH]1 35.1%, Nc1nc(SCC(=O)Nc2ccc(Cl)cc2)[nH]c(=O)c1-c1ccccc1 13.7%, O=C(CSc1nc(O)c(Cc2ccccc2)c(=O)[nH]1)Nc1ccccc1 51.3%, COc1ccc(-c2noc(CSc3nc(N)c(-c4ccccc4)c(=O)[nH]3)n2)cc1OC -5.97%, Nc1nc(SCC(=O)Nc2ccccc2)[nH]c(=O)c1-c1ccccc1 8.35%, COc1ccc(-c2noc(CSc3nc(N)c(-c4ccccc4)c(=O)[nH]3)n2)cc1 10.2%, CCOCCCNC(=O)CCNC(=O)c1cc(OC)c(OC)c(OC)c1 3.56%, CCN(CC)S(=O)(=O)c1ccc(C(=O)NCCN2C(=O)S/C(=C\c3cccnc3)C2=O)cc1 -4.15%, [N-]=C=C1C(=S)NC(=O)[C@H]([n+]2ccccc2)[C@H]1c1ccc(Cl)cc1 6.14%, COc1cc(NC(=O)c2ccccc2Cl)c(OC)cc1NC(=O)CN1CCCCC1 13.6%, CC(=O)Nc1ccc(C(=O)CSc2nnnn2C2CCCC2)cc1 11.4%, O=C(Cc1ccccc1)NCC(=O)OC(c1ccccc1)c1ccccc1 0.75%, OC(C#CCN1CCCC1)c1ccccc1 (stereo not drawn) 9.35%, O=S(=O)(c1ccccc1)n1ccc2cccnc21 7.22%, Cc1ccc(S(=O)(=O)CCC(=O)NCc2ccccc2Cl)cc1 22.9%, Cc1ccc(C)c2nc3sc(C(=O)N4CCCc5ccccc54)c(N)c3cc12 8.65%, O=C1C2C(c3ccccc3)C=CC(c3ccccc3)C2C(=O)N1C1CCCCC1 (stereo not drawn) 4.34%, COCCn1c(SCC(=O)Nc2cccc(OC)c2)nc2c(oc3ccccc32)c1=O -1.96%, COc1cccc(NC(=O)CSc2ncnc3c2oc2ccccc23)c1 2.46%, CCOC(=O)c1cccnc1SCC(=O)Nc1ccc(C)cc1 3.41%, CCN(C(=O)CSc1ncccc1C(=O)Oc1cccc([N+](=O)[O-])c1)c1cccc(C)c1 -2.44%, CCC(Sc1ncccc1C(=O)Oc1cccc([N+](=O)[O-])c1)C(=O)Nc1ccccc1OC (stereo not drawn) 46.5%, CSc1cccc(NC(=O)CSc2ncccc2C(=O)Oc2cccc([N+](=O)[O-])c2)c1 53%, O=C(N1CCCCC1)N1CCCN(C(=O)N2CCCCC2)CC1 7.89%, O=C(COc1ccc2ccccc2c1)Nc1ccc(S(=O)(=O)N2CCCCCC2)cc1 -9.55%, Cc1ccc(C(=O)Nc2nnc(C)s2)cc1 11.4%, O=C(Nc1nc(=O)c2ccccc2s1)c1ccccc1 6.62%, Cc1ccc(C(=O)Nc2nccs2)cc1 2.76%, CC(=O)Cc1nsc(NC(=O)c2ccccc2)n1 9.29%, CC(C)CCC1(CCNC(=O)c2cccs2)CCOC(C)(C)C1 (stereo not drawn) 0.32%, Cc1ccc(S(=O)(=O)n2nc(-c3ccco3)nc2N)cc1 -3.51%, O=C(NCCSCc1ccccc1)c1cc(S(=O)(=O)N2CCOCC2)ccc1F 6.12%, CC(C(O)C12CC3CC(CC(C3)C1)C2)N1CCCCC1 (stereo not drawn) 9.11%, Cc1nn(-c2ccccc2)c(C)c1/C=C/C(=O)OC(C)C(=O)Nc1ncc(Cl)cc1Cl (stereo not drawn) -12.7%, Cc1cc(=O)n(CNC(=O)c2ccccc2)c(=S)[nH]1 -9.25%, Nc1cc(=O)[nH]c(SCC(=O)Nc2ccc3c(c2)CCC3)n1 53.8%, O=C(CSc1nccc(=O)[nH]1)Nc1ccc2c(c1)OCCO2 -0.7%, O=C(CSc1nc2ccc(Cl)cc2[nH]1)Nc1ccc2c(c1)CCC2 3.87%, O=C(CSc1nc2ccccc2[nH]1)Nc1ccc2c(c1)CCC2 1.81%, CC(C)Cc1c(O)nc(SCC(=O)Nc2ccc3c(c2)CCC3)[nH]c1=O 54.1%, Cn1cnnc1SCC(=O)Nc1ccc2c(c1)CCC2 42.8%, CCC(C)c1c(O)nc(SCC(=O)Nc2ccccc2)[nH]c1=O (stereo not drawn) 25.4%, O=C(CSc1nncs1)Nc1ccc2c(c1)OCCO2 23.5%, Cc1coc(C)c1C(=O)CC1(O)C(=O)Nc2cc(Cl)cc(Cl)c21 (stereo not drawn) -6.03%, Cc1ccc(S(=O)(=O)N(C)C)cc1NC(=O)COc1ccc(-c2nnco2)cc1 -1.3%, CC(NS(=O)(=O)c1ccc([N+](=O)[O-])cc1)C(=O)NN (stereo not drawn) 5.26%, O=C1NC(=S)N/C1=C/c1cccn1-c1ccc([N+](=O)[O-])cc1 -21%, COc1ccc(OC)c(/C=C/C(=O)OCC(=O)Nc2ccc(Cl)c(S(=O)(=O)N(C)C)c2)c1 5.28%, Cc1cc(C)n(C(=O)c2ccc(C)o2)n1 6.21%, Cc1ccc(S(=O)(=O)c2ccc(NN)cc2)cc1 20.8%, Cc1ccc(C2N(c3nccs3)C(=O)C3CCCN32)cc1 (stereo not drawn) -15.4%, Fc1ccc(COc2ccccc2C(=S)N2CCCC2)cc1 10.6%, CN(C)S(=O)(=O)c1ccc(C(=O)NCc2ccccn2)cc1 -3.48%, CC(=O)NS(=O)(=O)c1ccc(NS(=O)(=O)c2ccc(F)cc2)cc1 -13%, Cc1ccc(S(=O)(=O)NC(=O)Nc2cc(C)ccc2F)cc1 -4.66%, Cc1cc2c(cc1C)-c1c(ssc1=Nc1ccc(S(N)(=O)=O)cc1)C(C)(C)N2 -1.4%, CC(=O)NS(=O)(=O)c1ccc(N=c2ssc3c2-c2cc(C)ccc2NC3(C)C)cc1 55%, Cc1nn(-c2ccc(Cl)c(Cl)c2Cl)c(=O)c2ccccc12 -4.32%, N#CC(C#N)=Cc1ccc(OC(=O)c2ccccn2)cc1 15.9%, COc1cc2c(cc1OC)C1(Nc3c-2c(-c2ccccc2)nn3-c2ccccc2)C(=O)Nc2ccccc21 (stereo not drawn) 0.95%, O=C(COC(=O)c1cnccn1)Nc1ccc2c(c1)OCO2 13.5%, CCOc1ccc(CCNC(=O)CN(C)S(=O)(=O)c2ccc3c(c2)CCC(=O)N3)cc1OCC -8.18%, COC(=O)CN(Cc1ccccc1)S(=O)(=O)c1ccc(OC)c(OC)c1 -2.5%, O=S(=O)(c1cccs1)N1CCN(c2ncccn2)CC1 -7.79%, COc1ccc(C(=O)Nc2ccccc2N2CCOCC2)cc1[N+](=O)[O-] 7.12%, CCOC(=O)c1c(-c2cccs2)csc1NC(=O)CC(C)C 7.23%, CCOC(=O)c1c(-c2cccs2)csc1NC(C)=O -14.7%, Cc1ccc(OCCCN2C(=O)C(=O)c3cccc(C)c32)cc1 13.8%, OC1NC(=S)N(c2ccccc2)C1O (stereo not drawn) 8.92%, COc1ccc(C2NC(=S)N3C(c4ccc(OC)cc4)NC(=S)N23)cc1 (stereo not drawn) 34.8%, COc1cccc(CC(NC(C)=O)C(=O)NC2CCN(c3nnnn3-c3ccccc3)CC2)c1 (stereo not drawn) 5.55%, CN(CCC#N)CC(=O)Nc1ccc(NC(=O)CN(C)CCC#N)cc1 -4.87%, NC(=O)c1ccc(-c2ccccc2F)cc1 6.07%, O=S1(=O)N=C(Nc2ccc(O)c(CN3CCCCC3)c2)c2ccccc21 18.9%, CCOC(=O)c1c(NC(=O)CSc2nnc(C)s2)sc2c1CCCCC2 -4.03%, Cc1nnc(SCC(=O)Nc2sc3c(c2C(N)=O)CCCC3)[nH]c1=O 49.5%, COC(=O)c1c(NC(=O)CSc2nnc(C)c(=O)[nH]2)sc(C)c1C 21.5%, CCOC(=O)c1c(NC(=O)CSc2nnc(C)c(=O)[nH]2)sc(C)c1C 11.9%, Cc1ccc(C(=O)c2cn[nH]c2-c2ccccc2O)cc1 44.9%, CCOC(=O)C1(C(=O)OCC)C(c2ccccc2)CC(O)N1C(C)=O (stereo not drawn) 1.54%, NC(=O)c1ccc(NC(=O)c2ccccc2S(=O)(=O)c2ccccc2[N+](=O)[O-])cc1 9.64%
